Bioassay records as filed in PubChem.
Pf growth 48h – P. falciparum growth inhibition at 48 hours (one generation); P. falciparum luciferase growth in erythrocytes, 48 h; AID 504832; actives 5.9% (n = 310,000); Potency, µM (doses to about 28.7 µM), for the others: top-dose activity change, negative = inhibition, most hits filed as inhibitors; active = well fitted inhibition curve with a large enough effect; inconclusive = small, poorly fitted or top-dose-only effect, or another doubt; inactive = no such curve, though single readings can be large or run the other way; note: potency is the fitted concentration of half-maximal effect; % is set by controls: 0 for no effect and ±100 for the full control effect
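Compounds are pin-transferred into medium, infected erythrocytes (2% hematocrit, 0.1% parasitemia final) are added, and plates sit one parasite generation at 37 C in 5% CO2. Detection reagent is then added and luminescence measured.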
SARS PLpro yeast – SARS-CoV PLP inhibition in yeast; S. cerevisiae expressing SARS-CoV PLpro, growth rescue; Potency, µM (highest dose often 32.9 µM), for inactives: top-dose activity, positive = growth rescue, hits mostly activators; actives 0.19% (n = 330,000); AID 485353; note: potency is the fitted concentration of half-maximal effect; 0% is about no effect; nearly all actives have a fitted effect of over 55% in size
Pf growth 96h – P. falciparum growth inhibition at 96 hours; Potency, µM (doses to about 28.7 µM), inactives show top-dose activity change, negative = inhibition, most hits filed as inhibitors; actives 6.9% (n = 320,000); P. falciparum luciferase reporter growth, 96 h; active = well fitted inhibition curve with a large enough effect; inconclusive = small, poorly fitted or top-dose-only effect, or another doubt; inactive = no such curve, though single readings can be large or run the other way; note: potency is the fitted concentration of half-maximal effect; % is set by controls: 0 for no effect and ±100 for the full control effect
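Luminescence readout: decreased luciferase signal marks inhibited growth of reporter-expressing P. falciparum in infected red cells (2% hematocrit, 0.05% parasitemia final), exposed to compound two generations (96 h, 37 C, 5% CO2).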
NS1 function inh – inhibitors of influenza NS1 protein function; Potency, µM (series often up to 46.1 µM), without a hit: at the highest dose activity, positive = more growth; actives 0.4% (n = 270,000); note: potency is the fitted concentration of half-maximal effect; actives are rising curves; nearly all actives have a fitted effect of over 50% in size
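Recovery from NS1-induced slow growth read by OD600 in budding yeast switched to galactose assay medium (pH 6.0, -URA) at 1:100 dilution. Compound 23 nl per well; the matching strain lacking NS1 serves as control.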
CHX counter – affects cycloheximide protein synthesis inhibition readout, counter-screen; AID 2314; actives 12% (n = 300,000); cell reporter, cycloheximide protein synthesis inhibition counterscreen; max response, %; in the data active = max response mostly above about 13%, no sharp cut-off; inactive = mostly below about 14%; note: read at 38.3 µM for the half of the compounds with a filed dose; 0% is about no effect
Shiga inhibitor – Shiga toxin inhibition; Vero cells, Shiga toxin protein synthesis inhibition reporter; inhibition, % at 38.7 µM; actives 9.2% (n = 290,000); in the data active = inhibition mostly above about 28%, no sharp cut-off; inactive = mostly below about 43%; note: 0% is about no effect
* = called active by the depositor; ? = inconclusive; · = no result given. A selection: hits, their analogues and other compounds. The true share with any hit is near 21%. Unless noted, calls come from the whole dose curve.

SMILES	Pf growth 48h	SARS PLpro yeast	Pf growth 96h	NS1 function inh	CHX counter	Shiga inhibitor
Brc1ccc(Nc2nc(-c3cccnc3)cs2)cc1	6.5%	-15.1%	10.2%	·	53.9*	121.1*
Cc1cc(C(=O)Nc2ccccn2)cs1	433.3%	-16.5%	·	-3.3%	37.4*	48.1*
COc1ccccc1NC(=O)Nc1ccc(N2CCOCC2)cc1	50.1%	-4.5%	182.8%	·	50.9*	84.1*
O=C(c1cnn(-c2ccccc2)c1)c1cc(Br)ccc1O	?	-1.0%	-84.2%	·	·	·
O=C(CN1CCN(c2ccccc2F)CC1)c1ccc2cc[nH]c2c1	·	2.0%	50.7%	-0.7%	-1.8	0.9
C/C(=N\NC(=O)c1c(Cl)c(C)nn1C)c1cccc(NC(=O)c2cccc(F)c2)c1	?	-2.4%	?	-2.6%	2.1	13.4
CCCNC(=O)c1ccc(S(=O)(=O)c2ccc(OC)cc2)c([N+](=O)[O-])c1	11.7µM*	-3.2%	3.5%	-7.5%	0.6	-4.7
COc1ccc(CCNC(=O)C2CCCN(S(=O)(=O)c3cc(C)ccc3OC)C2)cc1OC (stereo unspecified)	11.7µM*	3.9%	5.22µM*	-3.6%	-4.8	-2.1
COc1cc(/C=N/NS(=O)(=O)c2ccc(C)cc2)ccc1OCc1cccc(C(=O)O)c1	122.3%	0.2%	?	1.2%	53.6*	182.6*
CCOc1ccc(C2=C/C(=C/c3cccnc3)C(=O)O2)cc1	-16.0%	2.2%	?	5.6%	8.1	-0.9
N#Cc1nc(-c2ccc(F)cc2)oc1NCCN1CCOCC1	18.9%	0.4%	55.1%	5.1%	1.7	17.3
Cc1nn(-c2ccccc2)c(Cl)c1/C=N/NC(=O)CNc1n[nH]c(=O)[nH]c1=O	-7.9%	1.2%	6.9%	·	12.4	0.5
COc1ccccc1N1CCN(C(c2ccccn2)c2nnnn2C2CCCCC2)CC1 (stereo unspecified)	9.28µM*	-6.5%	·	-18.7%	-3.8	-8.7
CCN(CC)S(=O)(=O)c1ccc(N/N=C/c2cc(OC)ccc2O)nc1	4.65µM*	0.3%	8.28µM*	-18.3%	-0.9	-6.5
COc1ccc(N2CSC3=C(C#N)C(c4cccs4)CC(=O)N3C2)cc1 (stereo unspecified)	-27.4%	4.8%	-0.9%	-32.4%	18.1*	46.5
Cn1cc(C(=O)Nc2ccccn2)c(=O)c2ccccc21	159.3%	1.4%	?	1.7%	19.7*	47.3*
Fc1ccccc1CN1CCCN(C(=S)Nc2cccc(Cl)c2)C1	9.28µM*	1.2%	-29.2%	·	-3.8	15.2
Cc1c(Br)cccc1NC(=O)c1sccc1-n1cccc1	·	?	?	-5.6%	12.7	-12.3
COc1cc(C=O)ccc1OCC(=O)N1CCCC1	2.9%	0.6%	9.28µM*	3.1%	-1.2	-6.1
COc1ccc2c(c1)[C@H]1[C@H](CO2)[C@H](c2ccccc2)[C@]2(C)C(=O)N[C@H](C)C(=O)N12	5.1%	-3.6%	?	·	·	·
CCCC(NC(=O)CCc1c(C)c2cc3c4c(oc3c(C)c2oc1=O)CCCC4)C(=O)O (stereo unspecified)	3.7%	-1.8%	14.6%	17.0%	13.8	23.5
CCOc1ncccc1C(=O)OCC(=O)NCCc1ccc(OC)cc1	·	-2.6%	11.7%	-6.6%	-3.0	-1.1
O=C1/C(=C/c2cccs2)SC(=S)N1CCC(=O)N1CCCCC1CCO (stereo unspecified)	?	-4.4%	11.7µM*	-19.3%	38.5*	120.6*
N#Cc1cc(-c2ccccc2)[nH]c1-c1nccc2ccccc12	9.0%	-5.1%	?	-18.6%	5.9	8.7
CN(C)S(=O)(=O)N1CCC(Oc2cccc(C(=O)N3CCSCC3)c2)CC1	-26.0%	-3.4%	?	1.5%	-1.2	9.5
COC(=O)c1ccc(C(=O)OC)c(NC(=O)/C=C/C(=O)O)c1	24.4%	-0.2%	-7.7%	10.2%	10.9*	31.0
O=C(CN1C(=O)CCC1=O)Nc1nc(-c2ccc(Oc3ccccc3)cc2)cs1	19.3%	-12.8%	27.2%	-2.4%	14.5	22.4
